# According to the supplement of paper PMC8728848:
# The full list was thinned out, with the strongest signals kept by preference.
# B1: Gal 7 (Canis lupus) (protein)
# chain: MAGSSNVPHKTSLPEGIRVGTVMRIRGVVPNKAGRFYVNLLCGEAPGSEAALHFNPRLDESTVVFNTLEQGAWGREERGTGIPFQRGQPFDVLLIATDEGFKAVVGDSEYHHFRYRIPPARVRLLEVGGDLQLESVSVF
# How the values were obtained:
# Experiment in all cases: glycan array binding signal (z-score within array); higher = stronger binding
# Conditions in all cases: glycan notation: IUPAC condensed, linker removed
# [1] = target: Fuc(a1-2)Gal(b1-3)GlcNAc(b1-2)Man(a1-3)[Fuc(a1-2)Gal(b1-3)GlcNAc(b1-2)Man(a1-6)]Man(b1-4)GlcNAc(b1-4)[Fuc(a1-6)]GlcNAc
# Method in brief: (§1)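 The binding signal is a Z-score computed within each array. Data were drawn from 3228 arrays in the Consortium for Functional Glycomics database, restricted to those with a known protein sequence. Scores were averaged over arrays of the same protein sequence at different concentrations or buffers, and over linkers, and negative values can be taken as non-binding.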
# [2] = target: Fuc(a1-2)Gal(b1-3)GlcNAc(b1-3)GalNAc
# Method in brief: as §1
# [3] = target: Fuc(a1-2)Gal(b1-3)[Fuc(a1-4)]GlcNAc(b1-3)[Gal(b1-4)GlcNAc(b1-6)]Gal(b1-4)Glc
# Method in brief: as §1
# [4] = target: Fuc(a1-2)Gal(b1-4)GlcNAc(b1-3)Gal(b1-4)GlcNAc
# Method in brief: as §1
# [5] = target: Fuc(a1-2)Gal(b1-4)GlcNAc(b1-3)Gal(b1-4)GlcNAc(b1-3)Gal(b1-4)GlcNAc
# Method in brief: as §1
# [6] = target: Fuc(a1-2)Gal(b1-4)[Fuc(a1-3)]GlcNAc(b1-3)Gal(b1-4)[Fuc(a1-3)]GlcNAc(b1-3)Gal(b1-4)[Fuc(a1-3)]GlcNAc
# Method in brief: as §1
# [7] = target: Fuc(a1-2)[Gal(a1-3)]Gal(b1-4)GlcNAc(b1-2)Man(a1-3)[Fuc(a1-2)[Gal(a1-3)]Gal(b1-4)GlcNAc(b1-2)Man(a1-6)]Man(b1-4)GlcNAc(b1-4)[Fuc(a1-6)]GlcNAc
# Method in brief: as §1
# [8] = target: Fuc(a1-2)[Gal(a1-3)]Gal(b1-4)[Fuc(a1-3)]GlcNAc(b1-3)GalNAc
# Method in brief: as §1
# [9] = target: Fuc(a1-2)[GalNAc(a1-3)]Gal(b1-4)GlcNAc(b1-3)Gal(b1-4)GlcNAc
# Method in brief: as §1
# [10] = target: Fuc(a1-2)[GalNAc(a1-3)]Gal(b1-4)GlcNAc(b1-3)Gal(b1-4)GlcNAc(b1-3)Gal(b1-4)GlcNAc
# Method in brief: as §1
# [11] = target: Fuc(a1-3)GlcNAc
# Method in brief: as §1
# [12] = target: Gal(b1-2)Gal
# Method in brief: as §1
# [13] = target: Gal(b1-3)GalNAc(a1-3)[Fuc(a1-2)]Gal(b1-4)Glc
# Method in brief: as §1
# [14] = target: Gal(b1-3)GlcNAc(b1-2)Man(a1-3)[Gal(b1-3)GlcNAc(b1-2)Man(a1-6)]Man(b1-4)GlcNAc(b1-4)GlcNAc
# Method in brief: as §1
# [15] = target: Gal(b1-3)[Fuc(a1-4)]GlcNAc(b1-2)Man(a1-3)[Gal(b1-3)[Fuc(a1-4)]GlcNAc(b1-2)Man(a1-6)]Man(b1-4)GlcNAc(b1-4)GlcNAc
# Method in brief: as §1
# [16] = target: Gal(b1-3)[Fuc(a1-4)]GlcNAc(b1-2)Man(a1-3)[Gal(b1-3)[Fuc(a1-4)]GlcNAc(b1-2)Man(a1-6)]Man(b1-4)GlcNAc(b1-4)[Fuc(a1-6)]GlcNAc
# Method in brief: as §1
# [17] = target: Gal(b1-4)GlcNAc(b1-3)Gal(b1-4)GlcNAc(b1-3)Gal(b1-4)GlcNAc
# Method in brief: as §1
# [18] = target: Gal(b1-4)GlcNAc(b1-6)Gal(b1-4)GlcNAc
# Method in brief: as §1
# [19] = target: Gal4S(b1-4)GlcNAc
# Method in brief: as §1
# [20] = target: Gal6S(b1-4)Glc
# Method in brief: as §1
# [21] = target: Gal6S(b1-4)GlcNAc
# Method in brief: as §1
# [22] = target: GlcNAc(b1-2)Man(a1-3)[GlcNAc(b1-4)][GlcNAc(b1-2)Man(a1-6)]Man(b1-4)GlcNAc(b1-4)GlcNAc
# Method in brief: as §1
# [23] = target: Neu5Ac(a2-3)Gal(b1-3)GlcNAc(b1-3)GalNAc
# Method in brief: as §1
# [24] = target: Neu5Ac(a2-6)Gal(b1-4)GlcNAc(b1-2)Man(a1-3)[Gal(b1-4)GlcNAc(b1-2)Man(a1-6)]Man(b1-4)GlcNAc(b1-4)GlcNAc
# Method in brief: as §1
# [25] = target: Neu5Ac(a2-6)Gal(b1-4)GlcNAc(b1-2)Man(a1-6)[Man(a1-3)]Man(b1-4)GlcNAc(b1-4)GlcNAc
# Method in brief: as §1
# [26] = target: Neu5Ac(a2-6)Gal(b1-4)GlcNAc(b1-3)Gal(b1-3)GlcNAc
# Method in brief: as §1
# [27] = target: Neu5Ac(a2-6)Gal(b1-4)GlcNAc(b1-3)Gal(b1-4)GlcNAc(b1-3)Gal(b1-4)GlcNAc
# Method in brief: as §1
# [28] = target: Neu5Gc(a2-3)Gal(b1-4)GlcNAc
# Method in brief: as §1
binder,measurement,setting,value
B1,glycan array binding signal (z-score),[1],-0.169
same,glycan array binding signal (z-score),[2],-0.187
same,glycan array binding signal (z-score),[3],-0.135
same,glycan array binding signal (z-score),[4],9.85
same,glycan array binding signal (z-score),[5],8.28
same,glycan array binding signal (z-score),[6],5.78
same,glycan array binding signal (z-score),[7],1.25
same,glycan array binding signal (z-score),[8],-0.16
same,glycan array binding signal (z-score),[9],3.55
same,glycan array binding signal (z-score),[10],2.59
same,glycan array binding signal (z-score),[11],-0.217
same,glycan array binding signal (z-score),[12],-0.214
same,glycan array binding signal (z-score),[13],0.252
same,glycan array binding signal (z-score),[14],-0.08
same,glycan array binding signal (z-score),[15],-0.166
same,glycan array binding signal (z-score),[16],-0.199
same,glycan array binding signal (z-score),[17],3.2
same,glycan array binding signal (z-score),[18],-0.206
same,glycan array binding signal (z-score),[19],-0.2
same,glycan array binding signal (z-score),[20],-0.204
same,glycan array binding signal (z-score),[21],-0.195
same,glycan array binding signal (z-score),[22],-0.186
same,glycan array binding signal (z-score),[23],-0.22
same,glycan array binding signal (z-score),[24],-0.212
same,glycan array binding signal (z-score),[25],-0.212
same,glycan array binding signal (z-score),[26],3.85
same,glycan array binding signal (z-score),[27],3.5
same,glycan array binding signal (z-score),[28],-0.217
